Here are results for 8 compounds from PubChem BioAssay.

Calls of active or inactive are those of the source. Unless noted, no rule for the calls is given here.

In experiment [1] the test system is Wnt5a (protein binding on small-molecule microarray). Nature of the experiment: Wnt5a binders on small-molecule microarray, primary screen, biophysical, 635/667 nm fluorescence (AID 1142).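 Also: fluorescence read at 667 nm with signal to noise per printed feature.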 As to conditions: 635 nm fluorescence, higher = more signal.
Experiment [2] can be described thus: cell viability in Huh7 cells, primary screen, cytotoxicity control for HCV replication inhibitor project, CellTiter-Glo luminescence, basal, 48 h (AID 1143).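 Also: Huh7 hepatoma cells carrying a hepatitis C replication reporter with no stimulus; test concentration not given here.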 To be noted: Huh7 HCV replicon, higher = more signal, called active from +8 up or from −8 down. In general terms: In ATP-based viability assays light output follows the ATP content of the culture.
Experiment [3] is described as follows: P. aeruginosa biofilm formation inhibitors, primary screen, PAO1 strain, BacTiter-Glo luminescence, LB-PBS (AID 1144). As to conditions: 12 h, higher = more signal.
Experiment [4] is described as follows: CREB reporter modulators without forskolin, primary screen, cell-based, PC12, CRE-LacZ reporter, unstimulated (AID 1145). As to conditions: no forskolin, luminescence, 4.5 h, higher = more signal, called active from +8 up or from −8 down.
Experiment [5] in a line: CREB reporter modulators under forskolin, primary screen, cell-based, PC12, CRE-LacZ reporter, forskolin-stimulated (AID 1146).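 Also: PC12 cells with 6xCRE LacZ reporter stimulated by forskolin 10 µM; beta-galactosidase reporter signal reflecting CREB driven transcription.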 To be noted: luminescence, 4.5 h, higher = more signal, called active from +8 up or from −8 down.
For experiment [6], the target named is Streptavidin (Streptomyces avidinii) (UniProt P22629). Nature of the experiment: streptavidin binders on small-molecule microarray, primary screen, artefact control for SMM compound annotation, biophysical, 635/667 nm fluorescence (AID 1147).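 Also: signal reflects streptavidin binding to arrayed compounds as a control protein.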 To be noted: streptavidin binding, higher = more signal.
Chain of Streptavidin (Streptomyces avidinii) (P22629 whole entry, looked up): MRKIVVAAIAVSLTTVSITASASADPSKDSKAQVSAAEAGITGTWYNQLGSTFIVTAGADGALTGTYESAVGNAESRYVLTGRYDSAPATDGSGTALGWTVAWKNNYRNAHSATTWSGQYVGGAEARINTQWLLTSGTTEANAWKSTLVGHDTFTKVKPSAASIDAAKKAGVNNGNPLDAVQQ
The nature of experiment [7]: small-molecule binders of probe aInhba, primary screen, biochemical, small-molecule microarray, 635/667 nm fluorescence (AID 1148).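 Also: score merges 667nm spot fluorescence with signal-to-noise for antibody binding to printed compounds.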 To be noted: higher = more signal.
Experiment [8] addresses Torsin-1A (Homo sapiens) (UniProt O14656). Nature of the experiment: torsin A binders from cell lysate, primary screen, small-molecule microarray, wild-type, 635/667 nm (AID 1149). To be noted: COS7 hTOR1A-WT lysate, 635 nm fluorescence, higher = more signal.
The target is the same in experiment [9]. Nature of the experiment: small-molecule binders of mutant TOR1A in lysate, primary screen, cell lysate, small-molecule microarray, COS7 lysate, 635/667 nm fluorescence (AID 1150).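 Also: score pools 667 nm emission and signal to noise measuring lysate protein binding.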 To be noted: COS7 hTOR1A mutant lysate, 635 nm fluorescence, higher = more signal.
In experiment [10] the test system is Sonic hedgehog protein (Shh). In words: small-molecule binders of Shh protein, primary screen, biochemical, small-molecule microarray, 635/667 nm fluorescence (AID 1151).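 Also: Shh protein binding to compounds spotted on small-molecule microarray slides; score combines spot fluorescence intensity with signal-to-noise across triplicate slides.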 As to conditions: small-molecule microarray binding, 635 nm fluorescence; higher = more signal.
Experiment [11] is described as follows: E. coli DRC41 culture turbidity changes, primary screen, E. coli filamentation inducer project, strain DRC41, OD650, 48 h (AID 1152).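 Also: E. coli MC1000 strain DRC41 lacking acrAB efflux pump and sulA.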 To be noted: E. coli DRC41 (acrAB sulA), higher = more signal, called active from +8 up or from −8 down.
The nature of experiment [12]: small-molecule binders of probe aLefty1, primary screen, biochemical, small-molecule microarray, 635/667 nm fluorescence (AID 1153).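 Also: score merges spot fluorescence with signal-to-noise ratio from the scanned slide images.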 As to conditions: higher = more signal.
A short description of experiment [13]: PSAC antagonists in infected red cells, primary screen, cell-based, P. falciparum Indochina, OD700, 1 h (AID 1154). As to conditions: P. falciparum Indochina infected RBC osmotic lysis, higher = more signal, called active from +8 up or from −8 down.
Experiment [14] can be described thus: PSAC antagonists in infected red cells, primary screen, cell-based, P. falciparum Indochina, OD700, 2 h (AID 1155).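 Also: lysis reports solute entry through the parasite surface anion channel PSAC; channel blockers reduce lysis of infected cells.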 To be noted: P. falciparum Indochina infected erythrocytes, osmotic lysis OD700; higher = more signal, called active from +8 up or from −8 down.
Experiment [15] can be described thus: osmotic lysis modulators in infected erythrocytes, primary screen, PSAC antagonist project, cell-based, P. falciparum Indochina, OD700, 3 h (AID 1156). As to conditions: higher = more signal, called active from +8 up or from −8 down.
The nature of experiment [16]: PSAC antagonists in infected red cells, primary screen, cell-based, P. falciparum Indochina, OD700, 18 h (AID 1157). As to conditions: P. falciparum Indochina infected erythrocytes, osmotic lysis OD700, 18 h; higher = more signal, called active from +8 up or from −8 down.
Experiment [17] can be described thus: modulators of S6 phosphorylation in cells, primary screen, cell-based, A549, cytoblot, luminescence, serum-stimulated (AID 1158).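 Also: serum-stimulated A549 lung adenocarcinoma cells; signal is phosphorylated S6 detected by cytoblot immunostaining with HRP secondary.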 To be noted: A549 phospho-S6 cytoblot, 5 h, higher = more signal.
For experiment [18], the target named is NADPH oxidase 2 (Homo sapiens) (UniProt P04839). In words: NOX2-dependent H2O2 signal modulators, primary screen, NOX inhibitor project, cell-based, HEK293-NOX2, PMA-stimulated, Amplex Red fluorescence (AID 1159). Also: test concentration not given here. As to conditions: 45 min, higher = more signal, called active from +8 up or from −8 down.
Chain of NADPH oxidase 2 (Homo sapiens) (P04839 whole entry, looked up): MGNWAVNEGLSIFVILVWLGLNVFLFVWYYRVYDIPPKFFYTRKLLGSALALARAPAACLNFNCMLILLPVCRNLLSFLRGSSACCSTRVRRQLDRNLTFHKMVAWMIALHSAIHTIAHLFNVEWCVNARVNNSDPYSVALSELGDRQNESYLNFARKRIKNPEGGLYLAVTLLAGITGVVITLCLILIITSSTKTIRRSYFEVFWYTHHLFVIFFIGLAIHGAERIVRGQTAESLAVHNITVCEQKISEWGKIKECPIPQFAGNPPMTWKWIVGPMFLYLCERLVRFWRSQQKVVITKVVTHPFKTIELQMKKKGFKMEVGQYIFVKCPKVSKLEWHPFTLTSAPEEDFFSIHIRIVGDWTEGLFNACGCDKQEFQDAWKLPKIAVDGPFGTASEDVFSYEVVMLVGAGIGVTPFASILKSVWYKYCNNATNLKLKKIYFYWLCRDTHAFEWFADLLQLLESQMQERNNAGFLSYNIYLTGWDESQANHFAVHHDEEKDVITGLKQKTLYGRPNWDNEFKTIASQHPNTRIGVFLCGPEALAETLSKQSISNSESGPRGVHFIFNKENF
Experiment [19] has as its target NADPH oxidase 4 (Homo sapiens) (UniProt Q9NPH5). In words: NOX4-dependent H2O2 signal modulators, primary screen, NOX inhibitor project, cell-based, HEK293-NOX4, tetracycline-induced, Amplex Red fluorescence (AID 1160). As to conditions: 45 min, higher = more signal, called active from +8 up or from −8 down.
Experiment [20] concerns the target NADPH oxidase 5 (Homo sapiens) (UniProt Q96PH1). In words: NOX5-dependent H2O2 signal modulators, primary screen, NOX inhibitor project, cell-based, HEK293-NOX5, Amplex Red fluorescence (AID 1161). As to conditions: HEK293-NOX5, ionomycin, 45 min, higher = more signal.

Chain of NADPH oxidase 5 (Homo sapiens) (Q96PH1 whole entry, looked up): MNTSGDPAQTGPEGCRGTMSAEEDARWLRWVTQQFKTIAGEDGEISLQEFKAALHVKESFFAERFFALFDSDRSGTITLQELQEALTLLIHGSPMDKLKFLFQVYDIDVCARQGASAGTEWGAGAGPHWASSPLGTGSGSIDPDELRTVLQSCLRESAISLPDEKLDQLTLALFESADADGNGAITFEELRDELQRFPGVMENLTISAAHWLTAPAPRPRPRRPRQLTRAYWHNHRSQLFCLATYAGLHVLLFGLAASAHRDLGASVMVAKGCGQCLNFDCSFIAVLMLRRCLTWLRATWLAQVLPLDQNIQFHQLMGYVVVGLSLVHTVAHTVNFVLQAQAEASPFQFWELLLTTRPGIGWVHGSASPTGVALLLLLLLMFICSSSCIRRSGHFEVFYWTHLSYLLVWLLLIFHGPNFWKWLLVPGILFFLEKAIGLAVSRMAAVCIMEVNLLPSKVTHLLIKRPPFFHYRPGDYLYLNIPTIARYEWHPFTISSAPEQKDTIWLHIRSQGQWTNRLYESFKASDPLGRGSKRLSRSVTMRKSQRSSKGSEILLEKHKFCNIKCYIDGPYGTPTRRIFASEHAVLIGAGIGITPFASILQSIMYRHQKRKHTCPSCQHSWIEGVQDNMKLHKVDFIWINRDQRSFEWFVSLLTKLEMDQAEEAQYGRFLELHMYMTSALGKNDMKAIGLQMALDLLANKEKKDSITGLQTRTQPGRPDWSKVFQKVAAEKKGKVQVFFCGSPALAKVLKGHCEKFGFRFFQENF
Chain of NADPH oxidase 4 (Homo sapiens) (Q9NPH5 whole entry, looked up): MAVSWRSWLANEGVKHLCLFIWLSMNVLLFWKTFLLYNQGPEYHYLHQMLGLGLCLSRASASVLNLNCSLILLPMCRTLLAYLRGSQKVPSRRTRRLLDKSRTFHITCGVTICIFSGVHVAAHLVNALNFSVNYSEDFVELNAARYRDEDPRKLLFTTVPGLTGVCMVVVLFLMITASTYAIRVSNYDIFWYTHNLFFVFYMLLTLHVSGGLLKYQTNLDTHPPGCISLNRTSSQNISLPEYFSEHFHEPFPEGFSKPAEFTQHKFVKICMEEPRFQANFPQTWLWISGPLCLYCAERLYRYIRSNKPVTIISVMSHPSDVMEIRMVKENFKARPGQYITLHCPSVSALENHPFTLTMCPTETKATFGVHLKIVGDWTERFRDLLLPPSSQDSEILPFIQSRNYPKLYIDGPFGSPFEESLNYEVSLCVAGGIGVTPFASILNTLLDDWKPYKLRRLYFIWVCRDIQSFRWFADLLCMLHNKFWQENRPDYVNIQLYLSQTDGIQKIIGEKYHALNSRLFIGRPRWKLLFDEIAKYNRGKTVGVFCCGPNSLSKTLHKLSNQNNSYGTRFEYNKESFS
Chain of Torsin-1A (Homo sapiens) (O14656 whole entry, looked up): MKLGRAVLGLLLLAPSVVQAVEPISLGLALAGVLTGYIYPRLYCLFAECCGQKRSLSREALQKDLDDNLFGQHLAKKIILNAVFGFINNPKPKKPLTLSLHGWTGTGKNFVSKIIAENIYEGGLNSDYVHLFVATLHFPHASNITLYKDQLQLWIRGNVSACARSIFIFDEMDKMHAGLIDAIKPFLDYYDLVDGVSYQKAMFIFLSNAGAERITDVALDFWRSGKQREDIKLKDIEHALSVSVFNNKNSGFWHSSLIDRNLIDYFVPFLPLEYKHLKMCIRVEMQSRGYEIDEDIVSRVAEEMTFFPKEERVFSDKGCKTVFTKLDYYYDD

For the compound `O=C1N(CCS(=O)(=O)c2ccccc2)c2ccccc2[C@H]2OC(c3ccc(OCCCO)cc3)=N[C@@]12Cc1ccccc1`, the composite z-score in [1] stood at 0.636; in experiment [6], 0.274; in experiment [7], 0.397; in experiment [8], 1.08; in experiment [9], 1.07; in [10], 1.74. The compound also displayed a composite z-score in [12] of 0.253. Further, the z-score is -3.51 (inactive) in [2]; 0.582 (inactive) in experiment [3]; 5.87 (inactive) in experiment [4]; -1.86 (inactive) in experiment [5]; -1.05 (inactive) in [11]; 31.2 (active) in experiment [13]. Besides, the z-score in [14] was 27.5 (active); in [15], 3.08 (inactive); in [16], 6.96 (inactive); in experiment [17] it was 0.468; in experiment [18] it was -1.85 (inactive); in experiment [19] it was 1.07 (inactive). This compound also yielded a z-score in [20] of -0.191.

Consider `CN(C)CCCCCCNC(=O)[C@@H]1C[C@@H]2C(=O)N3CCC[C@H]3C(=O)N2[C@@H]1c1cccc(OCCO)c1`, for which the composite z-score was 0.697 in experiment [1]; 0.656 in [6]; 1.06 in experiment [7]; 1.99 in experiment [8]; 1.43 in [9]; 1.54 in experiment [10]. Also, the composite z-score in experiment [12] is 0.0231. Also, the z-score was -0.0705 (inactive) in experiment [2]; 0.15 (inactive) in [3]; 0.151 (inactive) in experiment [4]; 0.766 (inactive) in [5]; -0.305 (inactive) in experiment [11]; 3.6 (inactive) in experiment [13]. For the same compound, the z-score was 0.456 (inactive) in experiment [14]; 0.77 (inactive) in [15]; 0.448 (inactive) in experiment [16]; -0.701 in experiment [17]; 1.03 (inactive) in experiment [18]; -0.884 (inactive) in [19]. Further, the z-score in experiment [20] stood at 0.837.

As for `CCCC1(C(=O)OC)C=C2C(=C(C)C(=O)C2C)CN1` (stereo not given), the composite z-score in experiment [1] is 0.0439; in experiment [6], -0.381; in experiment [7] it was 0.0487; in experiment [8] it was 0.149; in experiment [9], -0.0341; in experiment [10], -0.552. In experiment [12], this compound displayed a composite z-score of 0.193. Further, the z-score is 0.442 (inactive) in experiment [2]; -0.473 (inactive) in [3]; 2.3 (inactive) in experiment [4]; 2.15 (inactive) in experiment [5]; -1.8 (inactive) in experiment [11]; -0.0775 (inactive) in experiment [13]. For the same compound, the z-score was -0.0273 (inactive) in [14]; -0.0148 (inactive) in experiment [15]; 0.274 (inactive) in [16]; -0.386 in experiment [17]; 0.43 (inactive) in [18]; -1.28 (inactive) in experiment [19]. This compound also gave a z-score in experiment [20] of -2.88.

As to `Oc1ccc2cc[n+](Cc3cc4c(cc3Br)OCO4)cc2c1`, the composite z-score was -0.388 in experiment [1]; -0.909 in experiment [6]; -0.224 in experiment [7]; -0.896 in experiment [8]; -0.49 in experiment [9]; -0.598 in experiment [10]. In addition, in [12], the composite z-score is -0.196. For the same compound, the z-score is -0.501 (inactive) in [2]; -0.23 (inactive) in [3]; -0.788 (inactive) in [4]; -0.639 (inactive) in [5]; 1.27 (inactive) in [11]; 2.67 (inactive) in [13]. The z-score in [14] was 0.864 (inactive); in [15], -0.655 (inactive); in [16] it was 0.474 (inactive); in experiment [17] it was 0.122; in [18], -0.546 (inactive); in experiment [19], -0.154 (inactive). The compound further registered a z-score in experiment [20] of 0.389.

For the compound `C=C[C@@H](OC)[C@H](OC(=O)Nc1ccc(OC)cc1)c1ccc(O)c(F)c1`, the composite z-score is -0.182 in experiment [1]; -0.938 in experiment [6]; -0.197 in [7]; 0.281 in experiment [8]; -0.278 in [9]; 1.96 in experiment [10]. Also, the composite z-score in [12] was determined as 0.0774. The z-score in experiment [2] is -2.63 (inactive); in [3], -0.238 (inactive); in experiment [4], 2.21 (inactive); in experiment [5] it was 1.53 (inactive); in experiment [11], 0.308 (inactive); in experiment [13], 3.98 (inactive). Also, the z-score in experiment [14] was 0.517 (inactive); in experiment [15], 0.241 (inactive); in experiment [16] it was 0.475 (inactive); in experiment [17], -0.012; in experiment [18], -1.79 (inactive); in [19], 0.787 (inactive). Besides, the z-score in experiment [20] came to 3.63.

On to `C=CCN1C(=O)[C@]2(CCS(=O)(=O)c3ccccc3)N=C(c3ccc(OCCCO)cc3)O[C@@H]2c2ccccc21`, for which the composite z-score in [1] was found to be 0.782; in experiment [6], 0.479; in experiment [7], 0.0841; in [8], 0.659; in experiment [9] it was 0.573; in experiment [10], 1.65. The compound also yielded a composite z-score in experiment [12] of 0.303. The z-score was -3.58 (inactive) in experiment [2]; -0.492 (inactive) in experiment [3]; 1.8 (inactive) in experiment [4]; -1.11 (inactive) in [5]; 0.836 (inactive) in experiment [11]; 29.1 (active) in experiment [13]. Further, the z-score in [14] is 23.3 (active); in experiment [15], 1.29 (inactive); in experiment [16], 4.76 (inactive); in [17] it was 1.76; in experiment [18], -0.428 (inactive); in [19], 0.835 (inactive). This compound had a z-score in [20] of 1.28.

Consider `CN(C)C(=O)[C@@]1(Cc2ccccc2CN=[N+]=[N-])N=C(c2ccc(OCCCO)cc2)O[C@H]1c1ccccc1N=[N+]=[N-]`, for which the composite z-score in experiment [1] was found to be 0.0168; in experiment [6], 1.51; in [7], 0.439; in experiment [8], 0.504; in experiment [9] it was 1.21; in [10] it was 0.66. This compound showed a composite z-score in experiment [12] of 1.48. Besides, the z-score is -4.96 (inactive) in [2]; -0.638 (inactive) in experiment [3]; 1.74 (inactive) in experiment [4]; -1.69 (inactive) in experiment [5]; -0.383 (inactive) in experiment [11]; 29.9 (active) in [13]. For the same compound, the z-score in [14] is 26.7 (active); in experiment [15], 2.61 (inactive); in experiment [16], 6.04 (inactive); in [17], 1.76; in [18], -3.42 (inactive); in [19], -0.18 (inactive). Besides, in experiment [20], the z-score is -2.56.

On to `CCCCN1CC=CC23O[C@@H]4/C=C\CCC(C)OC(=O)C4[C@H]2C(=O)N(CCCO)[C@@H]3C1=O` (stereo not given in full), for which the composite z-score in [1] is -0.636; in experiment [6], -0.774; in [7] it was -0.247; in experiment [8], -1.54; in [9], -1.15; in experiment [10], -0.36. This compound returned a composite z-score in [12] of 0.0494. Further, the z-score is -0.183 (inactive) in [2]; 1.21 (inactive) in experiment [3]; 0.0605 (inactive) in experiment [4]; 0.0507 (inactive) in [5]; 0.323 (inactive) in [11]; 0.591 (inactive) in experiment [13]. Further, the z-score in experiment [14] was -0.0611 (inactive); in experiment [15], -0.23 (inactive); in experiment [16], 0.408 (inactive); in experiment [17] it was -0.118; in experiment [18], 1.1 (inactive); in experiment [19], -1.84 (inactive). The same compound registered a z-score in experiment [20] of 0.861.
